Assay results reported in PubChem BioAssay AID1159580 (chemical genetic matrix, 2015).
Hit rate of the full screen: of about 5,500 compounds, about 2,000 (36%) were called active. Another 18% or so got no clear call; they are omitted. Rule as the data show it: active = normalized growth mostly below about 0.91 (no sharp cut-off); inconclusive = no clear call, values can overlap the other calls; inactive = mostly above about 0.92. The list shows a part of the results.

Assay: chemical genetic growth profiling, strain panel (AID 1159580);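 also: tested at 20 µM; growth read once vehicle control cultures reached saturation at 30 °C; 1 = growth at the plate median or of vehicle wells; lower values mean less growth of the strain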
Conditions: growth OD

Measured: normalized growth

OCC(O)C(O)C(O)C(O)C(O)CO (configuration not stated)
inactive: S. cerevisiae deletion strains, locus YKL009W, strain mrt4, hits give low values 1.05 | S. cerevisiae deletion strains, locus YKL068W, hits give low values 0.98 | S. cerevisiae deletion strains, locus YKL085W, strain MDH1 (second series), hits give low values 1 | S. cerevisiae deletion strains, locus YKL085W, strain MDH1, hits give low values 1 | S. cerevisiae deletion strains, locus YKL160W, strain elf1, hits give low values 1.01 | S. cerevisiae deletion strains, locus YKL190W, strain CNB1, hits give low values 1.02 | S. cerevisiae deletion strains, locus YKR001C, strain vps1, hits give low values 1.01 | S. cerevisiae deletion strains, locus YKR026C, strain gcn3, hits give low values 1.01 | S. cerevisiae deletion strains, locus YKR091W, strain srl3, hits give low values 0.997 | S. cerevisiae deletion strains, locus YLL001W, strain dnm1, hits give low values 0.995 | S. cerevisiae deletion strains, locus YLL026W, hits give low values 0.999 | S. cerevisiae deletion strains, locus YLL041C, strain sdh2, hits give low values 0.998 | S. cerevisiae deletion strains, locus YLR027C, strain aat2, hits give low values 0.997 | S. cerevisiae deletion strains, locus YLR039C, strain RIC1, hits give low values 1.14 | S. cerevisiae deletion strains, locus YLR058C, strain SHM2, hits give low values 1 | S. cerevisiae deletion strains, locus YLR102C, strain apc9, hits give low values 0.987 | S. cerevisiae deletion strains, locus YLR113W, strain HOG1, hits give low values 0.965 | S. cerevisiae deletion strains, locus YLR221C, strain rsa3, hits give low values 1.01 | S. cerevisiae deletion strains, locus YLR258W, strain gsy2, hits give low values 1 | S. cerevisiae deletion strains, locus YLR262C, strain YPT6 (second series), hits give low values 1 | S. cerevisiae deletion strains, locus YLR268W, strain sec22, hits give low values 0.998 | S. cerevisiae deletion strains, locus YLR320W, strain mms22, hits give low values 0.985 | S. cerevisiae deletion strains, locus YLR330W, strain CHS5, hits give low values 0.992 | S. cerevisiae deletion strains, locus YLR342W, strain FKS1 (second series), hits give low values 0.998 | S. cerevisiae deletion strains, locus YLR342W, strain FKS1, hits give low values 0.993 | S. cerevisiae deletion strains, locus YLR357W, strain rsc2, hits give low values 0.974 | S. cerevisiae deletion strains, locus YLR370C, strain arc18, hits give low values 0.999 | S. cerevisiae deletion strains, locus YLR371W, strain rom2, hits give low values 1.03 | S. cerevisiae deletion strains, locus YLR384C, strain iki3, hits give low values 0.995 | S. cerevisiae deletion strains, locus YLR418C, strain cdc73, hits give low values 1 | S. cerevisiae deletion strains, locus YML016C, strain PPZ1, hits give low values 0.988 | S. cerevisiae deletion strains, locus YML032C, strain rad52, hits give low values 0.987 | S. cerevisiae deletion strains, locus YML120C, strain ndi1, hits give low values 0.988 | S. cerevisiae deletion strains, locus YML124C, strain tub3, hits give low values 0.988 | S. cerevisiae deletion strains, locus YMR058W, strain fet3, hits give low values 0.997 | S. cerevisiae deletion strains, locus YMR078C, strain ctf18, hits give low values 0.989 | S. cerevisiae deletion strains, locus YMR125W, strain sto1, hits give low values 0.973 | S. cerevisiae deletion strains, locus YMR129W, hits give low values 0.99 | S. cerevisiae deletion strains, locus YMR205C, strain PFK2, hits give low values 1 | S. cerevisiae deletion strains, locus YMR223W, strain ubp8, hits give low values 1.01 | S. cerevisiae deletion strains, locus YMR231W, strain pep5, hits give low values 0.998 | S. cerevisiae deletion strains, locus YMR307W, strain GAS1, hits give low values 1.12 | S. cerevisiae deletion strains, locus YNL067W, strain RPL9B, hits give low values 1.02 | S. cerevisiae deletion strains, locus YNL071W, strain lat1, hits give low values 1 | S. cerevisiae deletion strains, locus YNL153C, strain GIM3, hits give low values 1.03 | S. cerevisiae deletion strains, locus YNL183C, strain NPR1, hits give low values 0.932 | S. cerevisiae deletion strains, locus YNL209W, strain ssb2, hits give low values 1 | S. cerevisiae deletion strains, locus YNL233W, strain BNI4, hits give low values 1.06 | S. cerevisiae deletion strains, locus YNL248C, strain rpa49, hits give low values 0.99 | S. cerevisiae deletion strains, locus YNL250W, strain rad50, hits give low values 0.987 | S. cerevisiae deletion strains, locus YNL271C, strain bni1, hits give low values 1.01 | S. cerevisiae deletion strains, locus YNL298W, strain CLA4, hits give low values 0.99 | S. cerevisiae deletion strains, locus YNL307C, strain MCK1, hits give low values 0.992 | S. cerevisiae deletion strains, locus YNL322C, strain KRE1 (second series), hits give low values 0.999 | S. cerevisiae deletion strains, locus YNR049C, strain mso1, hits give low values 0.987 | S. cerevisiae deletion strains, locus YNR052C, strain pop2, hits give low values 1.03 | S. cerevisiae deletion strains, locus YOL006C, strain TOP1, hits give low values 1.14 | S. cerevisiae deletion strains, locus YOL012C, strain htz1 0.757 | S. cerevisiae deletion strains, locus YOL147C, strain pex11, hits give low values 0.998 | S. cerevisiae deletion strains, locus YOR001W, strain rrp6, hits give low values 1 | S. cerevisiae deletion strains, locus YOR061W, strain CKA2, hits give low values 0.984 | S. cerevisiae deletion strains, locus YOR069W, strain VPS5, hits give low values 1 | S. cerevisiae deletion strains, locus YOR070C, strain gyp1, hits give low values 0.995 | S. cerevisiae deletion strains, locus YOR080W, strain dia2, hits give low values 0.985 | S. cerevisiae deletion strains, locus YOR083W, strain WHI5, hits give low values 0.996 | S. cerevisiae deletion strains, locus YOR106W, strain vam3, hits give low values 1.01 | S. cerevisiae deletion strains, locus YOR136W, strain idh2, hits give low values 1.01 | S. cerevisiae deletion strains, locus YOR144C, strain elg1, hits give low values 0.991 | S. cerevisiae deletion strains, locus YOR184W, strain ser1, hits give low values 0.982 | S. cerevisiae deletion strains, locus YOR231W, strain MKK1, hits give low values 0.961 | S. cerevisiae deletion strains, locus YOR265W, strain rbl2, hits give low values 0.989 | S. cerevisiae deletion strains, locus YOR270C, strain vph1, hits give low values 0.994 | S. cerevisiae deletion strains, locus YOR290C, strain snf2, hits give low values 0.989 | S. cerevisiae deletion strains, locus YOR316C, strain cot1, hits give low values 0.984 | S. cerevisiae deletion strains, locus YPL051W, strain arl3, hits give low values 1 | S. cerevisiae deletion strains, locus YPL055C, strain LGE1, hits give low values 0.97 | S. cerevisiae deletion strains, locus YPL078C, strain atp4, hits give low values 0.992 | S. cerevisiae deletion strains, locus YPL106C, strain sse1, hits give low values 0.989 | S. cerevisiae deletion strains, locus YPL240C, strain hsp82, hits give low values 0.989 | S. cerevisiae deletion strains, locus YPL241C, strain CIN2, hits give low values 0.998 | S. cerevisiae deletion strains, locus YPL256C, strain CLN2, hits give low values 0.968 | S. cerevisiae deletion strains, locus YPR119W, strain clb2, hits give low values 0.997 | S. cerevisiae deletion strains, locus YPR141C, strain kar3, hits give low values 0.976 | S. cerevisiae deletion strains, locus YPR163C, strain tif3, hits give low values 1.01 | S. cerevisiae deletion strains, locus YPR167C, strain met16, hits give low values 0.993 | S. cerevisiae deletion strains, strain wtn01, hits give low values 0.997 | S. cerevisiae strains, strain wild type, hits give low values 1.03
